This test addresses AT4G31550 (Arabidopsis thaliana, UniProt Q9SV15 228-325). Kind of test: DPI-ELISA; DPI-ELISA, streptavidin 384-well plate, 1-2 pmol biotinylated dsDNA per well, crude native E. coli extract, anti-His detection; buffer as in Brand et al. [46],; high values mean tight binding. The note with it: tags: C-terminal His (pET-DEST42); label: 5' biotin on forward strand; dsDNA, one strand shown. (In general: ELISA stands for enzyme-linked immunosorbent assay.)
AT4G31550, sequence (Q9SV15 228-325): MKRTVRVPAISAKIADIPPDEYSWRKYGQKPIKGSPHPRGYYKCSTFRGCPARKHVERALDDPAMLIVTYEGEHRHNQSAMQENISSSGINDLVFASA
Sequence AAAAAATATGTTTTCGCTTTATTCTTAAAA had a binding signal of 0.52 ± 0.099 absorbance.

The sequence AAAAAACTTCCCTCCTTGTCCTCCCCAAAA returned a binding signal of 0.66 ± 0.113 absorbance.

For the sequence AAAAAACTTGCTCCTCCGTTTTACTCAAAA, the binding signal was determined as 0.775 ± 0.276 absorbance.

AAAAAATCGCGTCCGTGCTCAATCCAAAAA came in with a binding signal of 0.48 ± 0.0566 absorbance.

Consider AAAAAAGTCGTCACGCACGTGAATACAAAA, for which the binding signal was determined as 1.15 ± 0.0141 absorbance.

For the sequence AAAAAACCCGCCGTCGTGATTATCACAAAA, the binding signal was 0.73 ± 0.0707 absorbance.

AAAAAAGATTGACTCGTCTTACTCGAAAAA returned a binding signal of 3.08 ± 0.742 absorbance.

In the case of AAAAAACATAACCGCAAAATCCCTACAAAA, the binding signal is 0.545 ± 0.0919 absorbance.

Consider AAAAAATGGTTTCAATTTTCCGTCCGAAAA, for which the binding signal came out at 0.405 ± 0.0778 absorbance.

As to AAAAAACCGATCATCACATATCACTGAAAA, the binding signal came to 0.58 ± 0.141 absorbance.

Take AAAAAAAAATCGAATTTGGACTTCCGAAAA: the binding signal came to 0.775 ± 0.0354 absorbance.

As to AAAAAAGGGTTTGTCGGGAATTGCCGAAAA, the binding signal was found to be 0.58 ± 0.0849 absorbance.

AAAAAATTCTAACTTAGCCTATGTCCAAAA registered a binding signal of 0.695 ± 0.163 absorbance.

Sequence AAAAAATATGTAGCTGCCGTTACGCTAAAA showed a binding signal of 0.54 ± 0.212 absorbance.

AAAAAAGTTCGGGGCTTGGTTTGGAAAAAA displayed a binding signal of 0.765 ± 0.205 absorbance.

AAAAAAGTCATTATAACCCAAACTCTAAAA gave a binding signal of 0.5 ± 0.113 absorbance.

Turning to AAAAAACTAACCGTCGCAGGCGTGTGAAAA, the binding signal was 0.715 ± 0.134 absorbance.

In the case of AAAAAAGGGAGTCATGCTTCTTGTTTAAAA, the binding signal was 0.645 ± 0.0919 absorbance.

In turn, AAAAAAGAGTGGTTTATTAATGTATAAAAA gave a binding signal of 0.74 ± 0.184 absorbance.

Consider AAAAAATCCTATCTTGGCTTTGGCCTAAAA, for which the binding signal was 0.65 ± 0.156 absorbance.

AAAAAACTGGCGACTGCCAGTGGTAGAAAA showed a binding signal of 0.385 ± 0.0354 absorbance.

The sequence AAAAAATGTCTTCTTACACCCTCTAGAAAA registered a binding signal of 0.68 ± 0.0707 absorbance.

In turn, AAAAAATCGCACTGCCGCCGATGGCTAAAA showed a binding signal of 0.625 ± 0.134 absorbance.

AAAAAATAGGCGTTATGGCTAACACCAAAA yielded a binding signal of 0.685 ± 0.106 absorbance.

For AAAAAAGCTCCCGTCTCTTAGTTCTAAAAA, the binding signal turned out to be 0.695 ± 0.12 absorbance.

AAAAAATTTTGTTTTTGCTTTTCCTTAAAA: the binding signal came out at 0.38 ± 0.0566 absorbance.

With AAAAAAACATCCACACCCGCGGCGCGAAAA, the binding signal worked out at 0.56 ± 0.141 absorbance.

AAAAAATGCCCATGTGCACCCGTACGAAAA: the binding signal was determined as 0.56 ± 0.0849 absorbance.

For the sequence AAAAAAGCTTCTCATGTTGTCTTAGGAAAA, the binding signal is 0.695 ± 0.177 absorbance.

In the case of AAAAAACCTTACTGTTGATTCTGGTTAAAA, the binding signal stood at 0.635 ± 0.134 absorbance.

AAAAAAGCTAGTGCTGCCACCAACGTAAAA displayed a binding signal of 0.535 ± 0.12 absorbance.

With AAAAAATCCCTGCTCCCCTGGTTCCTAAAA, the binding signal came out at 0.45 ± 0.141 absorbance.

For AAAAAACAGTTCGATGTCACCCCCGCAAAA, the binding signal is 0.565 ± 0.106 absorbance.

Sequence AAAAAACTAGGTATCGGTAGGCGCCGAAAA gave a binding signal of 0.6 ± 0.0849 absorbance.

As for AAAAAAGGTGAGGAAGTTGGGTATGGAAAA, the binding signal came to 0.64 ± 0.0566 absorbance.

AAAAAAATCCGATCGATGCATATATAAAA gave a binding signal of 0.725 ± 0.106 absorbance.

Regarding AAAAAAGTCTAAGGACTTATAGCTGTAAAA, the binding signal worked out at 1.65 ± 0.608 absorbance.

AAAAAATATCCTATTCTAATTTATATAAAA showed a binding signal of 0.55 ± 0.113 absorbance.

For the origin of these results see PMC3795721, “Screening for Protein-DNA Interactions by Automatable DNA-Protein Interaction ELISA”.
